Measurements taken from PubChem BioAssay AID588683 (Broad Institute, 2011).
Results with a measured potency or affinity are listed apart. The source made the active and inactive calls. The rule behind the calls is not given here.

biological target: Kelch-like ECH-associated protein 1 (Homo sapiens) + Nuclear factor erythroid 2-related factor 2 (Homo sapiens) (UniProt Q14145+Q16236); assay: disruptors of Keap1 binding to Nrf2 peptide – biochemical, fluorescence polarization, cherry-picked samples, dose response (AID 588683); details: plate reader; series mostly up to 26 µM;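 note: Kelch domain of Keap1 binding a fluorescein-labelled 9mer Nrf2 peptide; more negative means stronger inhibition of peptide binding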
Sequence (Q14145 whole entry, looked up, the tested form may be a part): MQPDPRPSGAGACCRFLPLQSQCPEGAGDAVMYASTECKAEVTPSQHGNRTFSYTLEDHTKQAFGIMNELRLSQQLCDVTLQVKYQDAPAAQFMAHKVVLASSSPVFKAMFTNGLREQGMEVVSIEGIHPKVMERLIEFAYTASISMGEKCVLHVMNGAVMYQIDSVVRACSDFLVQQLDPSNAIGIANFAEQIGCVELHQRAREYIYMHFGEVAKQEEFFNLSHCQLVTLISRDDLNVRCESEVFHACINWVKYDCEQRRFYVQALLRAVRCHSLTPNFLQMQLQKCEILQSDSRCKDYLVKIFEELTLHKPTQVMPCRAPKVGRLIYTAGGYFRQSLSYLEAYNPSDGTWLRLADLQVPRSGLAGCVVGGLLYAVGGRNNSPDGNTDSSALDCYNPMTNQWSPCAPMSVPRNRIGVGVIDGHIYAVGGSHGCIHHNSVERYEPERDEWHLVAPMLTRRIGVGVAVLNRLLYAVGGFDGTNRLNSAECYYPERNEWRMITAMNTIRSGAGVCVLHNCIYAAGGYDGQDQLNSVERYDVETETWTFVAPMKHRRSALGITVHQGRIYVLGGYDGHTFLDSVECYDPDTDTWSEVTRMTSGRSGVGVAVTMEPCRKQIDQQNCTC
Sequence (Q16236 whole entry, looked up, the tested form may be a part): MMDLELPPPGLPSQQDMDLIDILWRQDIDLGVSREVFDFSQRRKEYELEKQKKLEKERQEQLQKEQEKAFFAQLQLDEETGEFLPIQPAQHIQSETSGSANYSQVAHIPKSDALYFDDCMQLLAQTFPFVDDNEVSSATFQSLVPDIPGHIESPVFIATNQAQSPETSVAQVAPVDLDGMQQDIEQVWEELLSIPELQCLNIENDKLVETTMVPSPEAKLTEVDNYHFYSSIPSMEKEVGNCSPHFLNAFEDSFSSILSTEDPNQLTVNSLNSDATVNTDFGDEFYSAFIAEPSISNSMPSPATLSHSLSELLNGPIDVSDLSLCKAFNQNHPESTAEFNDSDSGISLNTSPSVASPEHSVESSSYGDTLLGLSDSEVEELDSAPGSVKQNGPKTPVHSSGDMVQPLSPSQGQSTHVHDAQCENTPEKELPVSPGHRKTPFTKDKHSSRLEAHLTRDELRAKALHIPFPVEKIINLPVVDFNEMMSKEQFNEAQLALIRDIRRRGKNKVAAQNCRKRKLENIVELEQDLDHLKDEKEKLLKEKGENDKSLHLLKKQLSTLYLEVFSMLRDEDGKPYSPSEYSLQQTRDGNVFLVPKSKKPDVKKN

Row | Compound | outcome
1 | CC1(O)CCN2C(=O)CCc3cccc1c32 (stereo unspecified) | inactive
2 | CN1/C(=C\C=C2C(=O)NC(=O)NC2=O)C(C)(C)c2ccccc21 | inactive
3 | O=C(O)c1cccc2c1NC(C(=O)O)C1CC(Sc3ccccc3[N+](=O)[O-])C(Cl)C21 (stereo unspecified) | inactive
4 | COc1ccc(-n2c(CNCCc3ccc(C)cc3)nc3ccccc3c2=O)cc1 | inactive
5 | COCCNC(=O)Cn1cc(/C=C2\C(=O)NC(=O)N(c3cccc(C)c3C)C2=O)c2ccccc21 | inactive
6 | CCOC(=O)c1c(/N=C/c2c(O)n(-c3cccc(C)c3)c(=O)[nH]c2=O)sc2c1CCCC2 | inactive
7 | CN1CC=C2C(C#N)=C(N)C(C#N)(C#N)C(c3ccncc3)C2C1 (stereo unspecified) | inactive
8 | Cn1cc(/C=C2\C(=O)NC(=O)N(c3ccccc3)C2=O)c2ccccc21 | inactive
9 | CCCCc1ccc(C(=O)O)nc1 | inactive
10 | Cc1cc(C=C2C(=O)NC(=O)NC2=O)c(C)n1-c1cccnc1 | inactive
11 | CCn1cc(C=C2C(=O)NC(=O)NC2=O)c2ccccc21 | inactive
